Measurements: PubChem BioAssay AID686979 (National Center for Advancing Translational Sciences (NCATS), 2013)
About 50,000 (12%) of roughly 420,000 compounds were called active. About 26% were inconclusive and are not listed. The sample as a whole holds a higher share of actives than the screen did. A number with no mark means an inactive call. The call rests on the fitted dose curve; in most records, active means well fitted inhibition curve with a large enough effect; inconclusive means small, poorly fitted or top-dose-only effect; inactive means flat fitted curve, though single readings scatter.

assay: qHTS for Inhibitors of human tyrosyl-DNA phosphodiesterase 1 (TDP1): qHTS in cells in presence of CPT; conditions: chicken DT40 Tdp1-/-;hTDP1 cells + 20 nM CPT, ATP luminescence, 48 h; series mostly up to 46.2 µM; activity change, negative = growth inhibition: at the top concentration; further: nearly all actives have a fitted effect of over 55% in size
In short: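 Chicken DT40 Tdp1-/- cells complemented with human TDP1, 400 cells/well, exposed to compounds plus 20 nM camptothecin for at least 48 h at 37 C; viability read as ATP content by CellTiter-Glo luminescence.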
On the % scale 0 is the no-effect control and ±100 the full control effect; potency means the concentration at half of the fitted maximal effect.

| SMILES | activity change, negative = growth inhibition [%] | Potency |
| --- | --- | --- |
| Cc1cccc(NC(=S)N2CCC(O)CC2)c1C | 5.79 |  |
| CCC(C)(C(=O)Nc1ccccc1C)N(C(=O)CNC(C)=O)c1ccc(C)cc1 (stereo not drawn) | 2.25 |  |
| CCN(C(=O)COC(=O)CCC(=O)c1cccs1)C1CCCCC1 | -12.4 |  |
| CC1CC(C)CN(S(=O)(=O)c2ccc(C(=O)NN3CCOCC3)cc2)C1 (stereo not drawn) | -4.85 |  |
| CCN(CC(=O)Nc1ccc2c(c1)OCCO2)Cc1cc(=O)oc2cc(C)c(C)cc12 | -11.4 |  |
| O=C(O)C1CCCN1C1=NS(=O)(=O)c2ccccc21 (stereo not drawn) | 3.57 |  |
| CC(=O)Nc1cc(-c2ccc(N3CCN(C)CC3)cc2)cn2c(-c3ccc(F)cc3)cnc12 |  | 5.17 µM (active) |
| O=C(c1ccc[nH]c1=S)N1CCN(S(=O)(=O)c2ccc(Br)cc2Cl)CC1 | -0.528 |  |
| CCCn1c(N)c(C(=O)CSc2nnc3n2CCCCC3)c(=O)[nH]c1=O | -2.04 |  |
| CCC(C)c1ccc(NC(=O)COC(=O)C2CCCC2)cc1 (stereo not drawn) | 8.46 |  |
| CC1=C(c2ccc(C)cc2)S(=O)(=O)NC1=NCCCN1CCN(c2cc(C)ccc2C)CC1 |  | 4.61 µM (active) |
| Cc1cc(=O)oc2cc(NC(=O)C(C)Oc3ccccc3)ccc12 (stereo not drawn) |  | inactive |
| CCCCCn1c(=O)c(C(=O)OCC)c(Cl)c2ccccc21 | -8.41 |  |
| Cc1sc2ncn(CC(=O)NCCN(C)C)c(=O)c2c1S(=O)(=O)N1CCC(C)CC1 | -0.026 |  |
| Cc1c(Cl)c([N+](=O)[O-])nn1CC(=O)NCCCN1CCOCC1 | 24.4 |  |
| CCN(Cc1ccncc1)C(=S)Nc1ccccc1C | -14.5 |  |
| CCc1nn(CC(=O)N2CCN(c3cccc(C(F)(F)F)c3)CC2)c(=O)c2cc3occc3n12 | -19.3 |  |
| Cc1cc(Cl)nc(NC(=O)Nc2cccc(Cl)c2)n1 | -5.03 |  |
| COc1ccc(C)cc1Nc1nc2ccccc2c2nnc(C)n12 | -15.5 |  |
| O=C(NCc1ccco1)C1CCCN(S(=O)(=O)c2cccc3nonc23)C1 (stereo not drawn) | -10.4 |  |
| COCCNC(=O)C(c1ccc(O)cc1)N(C(=O)CCC(=O)Nc1nccs1)c1ccc(C)cc1 (stereo not drawn) | 1.09 |  |
| O=C(C1CCCN(S(=O)(=O)c2ccccc2)C1)N1CCN(c2ccc(F)cc2)CC1 (stereo not drawn) |  | 11.6 µM (active) |
| Cc1ccc(C)c(OCCC(=O)OCC(=O)N2CCN(c3ccccc3)CC2)c1 | -28 |  |
| O=C(/C=C/c1ccccc1)c1ccccc1O |  | 10.3 µM (active) |
| CCOc1ccc(-c2nc(C)sc2CC(=O)O)cc1 | -19.3 |  |
| O=C(C1COc2ccccc2O1)N(Cc1cccnc1)c1nc2c(F)cc(F)cc2s1 (stereo not drawn) | -18.9 |  |

| SMILES | activity change, negative = growth inhibition [%] | Potency |
| --- | --- | --- |
| CCOc1ccc(N2C(=O)Nc3ccccc3C2(O)C(=O)NCc2ccco2)cc1 (stereo not drawn) | -10.1 |  |
| CSc1ccccc1NC(=O)CN(C)CC(=O)Nc1cccc(Br)c1 |  | inactive |
| Cc1cc(C(=O)CCC(=O)NNC(=O)c2ccccc2O)c(C)s1 | 3.31 |  |
| O=C1OCCOC2CCCc3oc(-c4ccccc4)c1c32 (stereo not drawn) | -12.7 |  |
| Cc1ccc2oc(=O)c3cnn(CC(=O)NCc4ccccc4Cl)c3c2c1 | 13.6 |  |
| CCSc1sc(CC)cc1C=O | -12.7 |  |
| CCCCNC(=O)N(O)C1N(/N=C/c2ccccc2O)C(=S)SC1(C)C (stereo not drawn) | -27.3 |  |
| CC1CC2=C(CC1/C=N/NC(N)=S)C(C)(C)CCC2 (stereo not drawn) |  | 4.11 µM (active) |
| O=C(CCCN=C1NS(=O)(=O)c2ccccc21)OCC(=O)c1ccc(F)c(F)c1 | 27.8 |  |
| Nc1nc(Sc2ncccc2[N+](=O)[O-])n[nH]1 | -12 |  |
| COc1cc(OC)c(C(=O)N2CCCC2)cc1OC | 22.1 |  |
| COc1cc(/C=C/C(=O)O)cc(S(=O)(=O)Nc2ccccc2SC)c1OC | 1.85 |  |
| CN(CC(=O)NCCc1ccccn1)S(=O)(=O)c1ccc(Cl)cc1 | 3.55 |  |
| COc1cccc(CNC(=O)CCN2C(=S)NC(C)(C)CC2C)c1 (stereo not drawn) | -8.76 |  |
| O=C(Nc1ccccc1Cl)Nn1cnnc1 | -0.423 |  |
| COc1ccc(-n2ncc3c2CC(C)(C)CC3NC(=O)CCc2c(C)noc2C)cc1 (stereo not drawn) | -14.8 |  |
| COC(=O)c1ccc(NS(=O)(=O)c2cc3c4c(c2)C(C)C(=O)N4CCC3)cc1 (stereo not drawn) | -7.26 |  |
| CCN(CC(=O)Nc1c(F)cccc1F)C(=O)c1ccc(Sc2nncn2C)c([N+](=O)[O-])c1 | 1.9 |  |
| COc1ccc(CNC(=O)CCN2C(=O)c3ccccc3C2=O)cc1 | -3.64 |  |
| CCC(C)Sc1nc2c(cnn2-c2ccc(F)cc2)c(=O)[nH]1 (stereo not drawn) | -4.36 |  |
| CCCn1c(=O)c2c(C(F)(F)F)cc(-c3cccs3)nc2n(CCC)c1=O | -20.2 |  |
| O=C(COc1ccc(/C=N/NS(=O)(=O)c2ccccc2)cc1)NCCc1ccccc1 | -22.2 |  |
| Cc1cccc(NC(=O)C2CCCN2S(=O)(=O)c2cccc3nsnc23)c1C (stereo not drawn) | -20.7 |  |
| Cc1ccc2nc(-c3ccncc3)cc(C(=O)Nc3ccc4c(c3)OCCO4)c2c1 |  | 18.4 µM (active) |
| COc1ccc(N2CC(C(=O)N[C@@H](C)C(=O)N3CCCCC3)CC2=O)cc1 (stereo partly drawn) | 2.81 |  |
| COc1ccc(-c2noc(CSc3nc4ccc(C)cc4[nH]3)n2)cc1 |  | 20.6 µM (active) |

| SMILES | activity change, negative = growth inhibition [%] | Potency |
| --- | --- | --- |
| Cc1ccc(CNC(=O)CCc2c(C)nc3c(c(C)nn3-c3ccccc3)c2C)cc1 | -27.9 |  |
| CC1=C(C)CC(C(=O)NC(C)CCc2ccccc2)C(C(=O)O)C1 (stereo not drawn) | 16.8 |  |
| CCCN(CCC)C(=O)C1CCCN(c2ncnc3c2nc2n3CCCCC2)C1 (stereo not drawn) |  | 14.6 µM (active) |
| C/C(=N/N1CCN(Cc2cccc3ccccc23)CC1)c1cccnc1 | -12.8 |  |
| O=C(COC(=O)c1ccccc1Br)Nc1nnc(-c2ccccc2)o1 | -6.82 |  |
| Cc1ccc2nc(COc3ccccc3NC(=O)Nc3ccc(F)c(Cl)c3)cc(=O)n2c1 |  | 11.6 µM (active) |
| COc1cc(NS(=O)(=O)c2ccc(NC(=O)c3ccc([N+](=O)[O-])cc3)cc2)ncn1 | -12.7 |  |
| Cc1ccc(S(=O)(=O)c2c[nH]c3ccc(C)cc3c2=O)cc1 | -15.1 |  |
| O=S(=O)(Nc1ncnc2sccc12)c1cccc(F)c1 | -0.046 |  |
| CC(C)(O)CCC(O)[C@@](C)(O)C1CC[C@]2(O)C3=CC(=O)C4CC(O)C(O)C[C@]4(C)C3CC[C@]12C (stereo partly drawn) | 13.7 |  |
| Cc1cccc(C)c1NC(=O)N1CC=C(n2c(=O)[nH]c3ccccc32)CC1 |  | 14.6 µM (active) |
| COc1ccc(NC(=O)C2COc3ccccc3O2)cc1 (stereo not drawn) | -1.97 |  |
| COc1ccccc1CNC(=O)CCn1c(=O)c2ccccc2n(CC(=O)Nc2ccc(Br)cc2F)c1=O |  | 23.1 µM (active) |
| NS(=O)(=O)c1ccc(CCNC(=O)CCCCCn2c(=O)[nH]c3ccccc3c2=O)cc1 | -16.3 |  |
| NC(=O)C1CCN(C(=O)COc2ccc3c4c(c(=O)oc3c2)CCC4)CC1 | 2.93 |  |
| O=C(NC1CC(=O)N(c2ccc(F)cc2)C1)c1cccs1 (stereo not drawn) | -7.52 |  |
| O=c1c2ccccc2nc2n1C(CSCc1cccc(C(F)(F)F)c1)CS2 (stereo not drawn) |  | 3.66 µM (active) |
| Cn1c(=O)c2c(SCC(=O)NCC3CCCO3)nc(CC(C)(C)C)nc2n(C)c1=O (stereo not drawn) | -18.2 |  |
| CC1(c2ccc3ccccc3c2)NC(=O)NC1=O (stereo not drawn) | -0.204 |  |
| COc1ccc2[nH]c(=S)cc(C)c2c1 | -20.6 |  |
| CCOC(=O)c1ccc(NC(=O)c2c(NCc3ccccc3)[nH]c(=O)[nH]c2=O)cc1 | 2.84 |  |
| CCOC(=O)c1cccc(NC(=O)CCc2nnc3ccc(N4CCOCC4)nn23)c1 | -2.91 |  |
| CCN(CC(=O)NCc1ccc(Cl)cc1)C(=O)c1c(C)noc1C | -1.41 |  |
| O=C(Cn1nnc(-c2ccc3c(c2)OCO3)n1)NCc1ccco1 | -16 |  |
| Cc1nc2cc(NC(=O)[C@@H]3C[C@@H](Sc4ccccn4)CN3Cc3ccccc3C)ccc2s1 | 6.85 |  |
| CC1(C(=O)NS(=O)(=O)c2cccc(OC(F)F)c2)CCN1C(=O)COc1ccc(Cl)cc1 (stereo not drawn) | -18.8 |  |

| SMILES | activity change, negative = growth inhibition [%] | Potency |
| --- | --- | --- |
| O=C(NNC(=O)c1cnccc1C(F)(F)F)c1ccc(Cl)cc1 | -1.63 |  |
| COc1ccc(Cc2nnc(NC(=O)c3ccc(OC)cc3OC)s2)cc1 | -19.9 |  |
| COc1ccc(OC)c(Cc2cnc3nc(N)nc(N)c3c2C)c1 |  | 0.259 µM (active) |
| Cc1ccccc1NC(=O)C(C)OC(=O)CCC(=O)N(CC(C)C)c1c(N)n(CC(C)C)c(=O)[nH]c1=O (stereo not drawn) | 3.98 |  |
| CCOC1=C2[C@H]([C@H]3C(=O)N(c4ccccc4)C(=O)[C@H]3C1)[C@@H](c1ccccc1)N(S(=O)(=O)c1ccc(C)cc1)[C@H]2c1ccccc1 | -13.4 |  |
| CCc1ccccc1OCC(=O)Nc1ccc(C)c(S(=O)(=O)N2CCCCCC2)c1 |  | 14.6 µM (active) |
| Cc1ccc(-c2ccc(CN3C(C(C)C)C(=O)N(Cc4cn(CCC5OCCO5)nn4)CCS3(=O)=O)cc2)cc1 (stereo not drawn) |  | 16.4 µM (active) |
| CCNC(=O)CCc1nc(-c2ccc(C)cc2)no1 | 2.65 |  |
| Oc1ccc(Br)cc1/C=N/Nc1ccccn1 |  | 1.64 µM (active) |
| Cc1cc(C)cc(NC(=O)COC(=O)c2cc(C)oc2C)c1 | -3.46 |  |
| O=C(Cc1ccc(F)cc1)N1CCN=C1SCc1cccc([N+](=O)[O-])c1 | 2.67 |  |
| CC(c1ccco1)N(C(=O)c1ccc(S(=O)(=O)N2CCCCC2)cc1)c1ccccn1 (stereo not drawn) | -17.2 |  |
| COc1ccccc1CNC(=O)CCn1c(=O)sc2ccccc21 | -4.97 |  |
| O=C(NCCc1ccccc1Cl)C1CCC(=O)N(CCCc2ccccc2)C1 (stereo not drawn) | -29.6 |  |
| CC(=O)Nc1ccc(NC(=O)CN2CCCC(C)C2)c(Cl)c1 (stereo not drawn) | -20.9 |  |
| COc1cccc(Nc2ncccc2C(=O)O)c1 | -0.267 |  |
| O=C(NCc1cccnc1)c1cccc(-c2cc3ccccc3oc2=O)c1 | 6.42 |  |
| COc1cccc(CNC(=O)Cn2c(=O)c3cccn3c3ccc(F)cc32)c1OC | -10.8 |  |
| OCC[C@H]1C[C@H](O)[C@@H](O)[C@]2(Cc3ccccc3CO2)O1 | -17 |  |
| COc1ccc(N=Nc2c(-c3ccc(OC)cc3)[nH]oc2=O)cc1 | -11.3 |  |
| Fc1ccc(-c2nc(Nc3cccc(Cl)c3)nc3c2COc2ccccc2-3)cc1 | -23.3 |  |
| O=C(NC(=S)Nc1cc(C(F)(F)F)ccc1N1CCOCC1)c1ccc(-c2cccc(Cl)c2)o1 | -17.4 |  |
| COc1ccc(-c2cc(NC=O)c3ncc(-c4cccc(C(=O)N(C)C)c4)n3c2)c(OC)c1 |  | 23.1 µM (active) |
| O=C(Cc1ccc(NC(=O)C2CCCN(C(=O)CCc3ccccc3)C2)cc1)Nc1ccc(C(=O)N2CCOCC2)cc1 (stereo not drawn) |  | 23.1 µM (active) |
| O=c1ccn([C@@H]2O[C@H](COP(=O)(O)OP(=O)(O)OP(=O)(O)O)[C@@H](O)[C@H]2O)c(=O)[nH]1 | -29.6 |  |
